Key:
[1] = target: Mitogen-activated protein kinase kinase kinase kinase 4 (Homo sapiens) (UniProt O95819); conditions: at 1 µM;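 further: reported figure is an averaged inhibition value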
[2] = target: Dual specificity mitogen-activated protein kinase kinase 1 (Homo sapiens) (UniProt Q02750); conditions: at 0.1 µM
[3] = target: Dual specificity mitogen-activated protein kinase kinase 1 (Homo sapiens) (UniProt Q02750); conditions: at 1 µM
[4] = target: Misshapen-like kinase 1 (Homo sapiens) (UniProt Q8N4C8); conditions: at 0.1 µM
[5] = target: Misshapen-like kinase 1 (Homo sapiens) (UniProt Q8N4C8); conditions: at 1 µM
[6] = target: T1, Serine/threonine-protein kinase 4 (Homo sapiens) (UniProt Q13043); conditions: at 0.1 µM
T1 sequence (whole entry): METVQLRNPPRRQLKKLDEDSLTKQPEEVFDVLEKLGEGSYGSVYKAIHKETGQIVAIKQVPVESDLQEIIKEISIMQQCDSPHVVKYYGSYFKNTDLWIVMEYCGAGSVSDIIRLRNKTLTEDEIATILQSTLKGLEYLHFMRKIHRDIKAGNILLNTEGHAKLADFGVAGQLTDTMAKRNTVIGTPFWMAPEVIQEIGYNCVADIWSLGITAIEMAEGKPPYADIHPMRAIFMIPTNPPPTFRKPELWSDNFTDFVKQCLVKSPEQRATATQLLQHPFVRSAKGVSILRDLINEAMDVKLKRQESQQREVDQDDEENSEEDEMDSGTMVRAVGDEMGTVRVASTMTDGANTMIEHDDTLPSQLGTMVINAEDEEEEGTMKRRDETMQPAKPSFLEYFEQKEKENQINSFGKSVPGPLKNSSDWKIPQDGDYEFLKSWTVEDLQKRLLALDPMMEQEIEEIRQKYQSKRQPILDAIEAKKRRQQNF

[7] = target: T1, Serine/threonine-protein kinase 4 (Homo sapiens); conditions: at 1 µM
[8] = target: T2, Serine/threonine-protein kinase 3 (Homo sapiens) (UniProt Q13188); conditions: at 0.1 µM
T2 sequence (whole entry): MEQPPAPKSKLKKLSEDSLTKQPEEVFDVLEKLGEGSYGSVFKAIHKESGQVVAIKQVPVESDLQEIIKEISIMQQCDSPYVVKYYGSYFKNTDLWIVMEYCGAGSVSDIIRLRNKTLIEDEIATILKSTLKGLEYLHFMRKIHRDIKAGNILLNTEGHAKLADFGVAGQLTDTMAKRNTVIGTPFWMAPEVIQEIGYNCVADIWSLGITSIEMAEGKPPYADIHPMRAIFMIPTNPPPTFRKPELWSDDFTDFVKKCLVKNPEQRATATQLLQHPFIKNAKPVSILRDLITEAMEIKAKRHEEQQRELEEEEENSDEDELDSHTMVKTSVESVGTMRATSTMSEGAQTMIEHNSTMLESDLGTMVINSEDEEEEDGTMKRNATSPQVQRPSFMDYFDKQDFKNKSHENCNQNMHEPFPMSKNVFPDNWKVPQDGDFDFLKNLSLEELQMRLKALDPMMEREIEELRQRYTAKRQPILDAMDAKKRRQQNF

[9] = target: T2, Serine/threonine-protein kinase 3 (Homo sapiens); conditions: at 1 µM
[10] = target: Serine/threonine-protein kinase 26 (Homo sapiens) (UniProt Q9P289); conditions: at 0.1 µM
[11] = target: Serine/threonine-protein kinase 26 (Homo sapiens) (UniProt Q9P289); conditions: at 1 µM
[12] = target: Serine/threonine-protein kinase PAK 1 (Homo sapiens) (UniProt Q13153); conditions: at 0.1 µM
[13] = target: Serine/threonine-protein kinase PAK 1 (Homo sapiens) (UniProt Q13153); conditions: at 1 µM
[14] = target: Serine/threonine-protein kinase PAK 2 (Homo sapiens) (UniProt Q13177); conditions: at 0.1 µM
[15] = target: Serine/threonine-protein kinase PAK 2 (Homo sapiens) (UniProt Q13177); conditions: at 1 µM
[16] = target: Serine/threonine-protein kinase PAK 3 (Homo sapiens) (UniProt O75914); conditions: at 0.1 µM
[17] = target: Serine/threonine-protein kinase PAK 3 (Homo sapiens) (UniProt O75914); conditions: at 1 µM
[18] = target: Serine/threonine-protein kinase PAK 5 (Homo sapiens) (UniProt Q9P286); conditions: at 0.1 µM
[19] = target: Serine/threonine-protein kinase PAK 5 (Homo sapiens) (UniProt Q9P286); conditions: at 1 µM
[20] = target: Serine/threonine-protein kinase PAK 6 (Homo sapiens) (UniProt Q9NQU5); conditions: at 0.1 µM;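 further: mean PAK6 inhibition reported from the GSK PKIS screen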
Sequence of Serine/threonine-protein kinase PAK 6 (Homo sapiens) (Q9NQU5 whole entry, looked up): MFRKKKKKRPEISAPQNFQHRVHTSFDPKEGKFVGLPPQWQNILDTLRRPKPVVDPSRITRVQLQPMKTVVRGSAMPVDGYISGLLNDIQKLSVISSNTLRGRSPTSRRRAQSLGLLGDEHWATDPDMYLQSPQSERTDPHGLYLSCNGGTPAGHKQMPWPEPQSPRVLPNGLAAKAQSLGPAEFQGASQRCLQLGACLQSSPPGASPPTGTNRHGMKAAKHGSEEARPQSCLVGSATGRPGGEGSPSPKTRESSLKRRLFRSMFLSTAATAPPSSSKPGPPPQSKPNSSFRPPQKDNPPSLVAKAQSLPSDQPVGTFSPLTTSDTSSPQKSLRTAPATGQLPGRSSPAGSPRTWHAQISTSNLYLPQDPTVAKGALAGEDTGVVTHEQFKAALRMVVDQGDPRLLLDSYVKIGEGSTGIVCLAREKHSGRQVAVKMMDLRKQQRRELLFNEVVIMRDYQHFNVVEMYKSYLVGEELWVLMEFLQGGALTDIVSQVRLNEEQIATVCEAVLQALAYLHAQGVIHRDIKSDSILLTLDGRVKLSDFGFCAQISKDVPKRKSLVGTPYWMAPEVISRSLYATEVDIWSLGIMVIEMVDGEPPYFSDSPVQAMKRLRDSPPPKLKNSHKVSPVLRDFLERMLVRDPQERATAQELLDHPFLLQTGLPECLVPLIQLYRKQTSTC

Sequence of Serine/threonine-protein kinase PAK 3 (Homo sapiens) (O75914 whole entry, looked up): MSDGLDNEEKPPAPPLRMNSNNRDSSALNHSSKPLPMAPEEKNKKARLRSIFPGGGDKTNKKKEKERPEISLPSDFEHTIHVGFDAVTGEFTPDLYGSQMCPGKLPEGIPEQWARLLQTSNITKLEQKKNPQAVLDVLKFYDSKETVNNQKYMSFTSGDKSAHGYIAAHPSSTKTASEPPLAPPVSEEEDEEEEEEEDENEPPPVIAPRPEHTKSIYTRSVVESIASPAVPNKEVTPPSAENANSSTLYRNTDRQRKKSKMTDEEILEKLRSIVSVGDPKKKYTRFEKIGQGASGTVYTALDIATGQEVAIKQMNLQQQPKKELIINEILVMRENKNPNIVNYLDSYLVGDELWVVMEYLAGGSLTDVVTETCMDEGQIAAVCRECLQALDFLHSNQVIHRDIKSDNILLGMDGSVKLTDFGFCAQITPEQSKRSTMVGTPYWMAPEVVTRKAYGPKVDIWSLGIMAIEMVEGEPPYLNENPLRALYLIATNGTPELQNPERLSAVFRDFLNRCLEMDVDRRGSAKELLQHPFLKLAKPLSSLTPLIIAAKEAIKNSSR
Sequence of Serine/threonine-protein kinase PAK 1 (Homo sapiens) (Q13153 whole entry): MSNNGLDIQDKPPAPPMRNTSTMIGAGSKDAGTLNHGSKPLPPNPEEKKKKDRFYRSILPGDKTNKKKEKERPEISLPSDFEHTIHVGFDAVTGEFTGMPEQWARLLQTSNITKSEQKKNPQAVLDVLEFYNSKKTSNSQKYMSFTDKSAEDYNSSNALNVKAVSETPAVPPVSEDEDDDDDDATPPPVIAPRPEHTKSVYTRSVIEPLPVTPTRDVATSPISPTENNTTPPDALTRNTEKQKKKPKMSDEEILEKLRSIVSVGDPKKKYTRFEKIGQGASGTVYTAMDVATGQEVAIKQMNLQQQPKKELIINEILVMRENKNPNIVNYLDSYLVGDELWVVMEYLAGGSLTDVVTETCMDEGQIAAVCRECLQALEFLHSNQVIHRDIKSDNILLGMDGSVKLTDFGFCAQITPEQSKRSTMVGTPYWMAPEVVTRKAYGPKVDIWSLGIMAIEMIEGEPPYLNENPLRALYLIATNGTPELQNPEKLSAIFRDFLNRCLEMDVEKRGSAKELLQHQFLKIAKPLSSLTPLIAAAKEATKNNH
Sequence of Misshapen-like kinase 1 (Homo sapiens) (Q8N4C8 whole entry, looked up): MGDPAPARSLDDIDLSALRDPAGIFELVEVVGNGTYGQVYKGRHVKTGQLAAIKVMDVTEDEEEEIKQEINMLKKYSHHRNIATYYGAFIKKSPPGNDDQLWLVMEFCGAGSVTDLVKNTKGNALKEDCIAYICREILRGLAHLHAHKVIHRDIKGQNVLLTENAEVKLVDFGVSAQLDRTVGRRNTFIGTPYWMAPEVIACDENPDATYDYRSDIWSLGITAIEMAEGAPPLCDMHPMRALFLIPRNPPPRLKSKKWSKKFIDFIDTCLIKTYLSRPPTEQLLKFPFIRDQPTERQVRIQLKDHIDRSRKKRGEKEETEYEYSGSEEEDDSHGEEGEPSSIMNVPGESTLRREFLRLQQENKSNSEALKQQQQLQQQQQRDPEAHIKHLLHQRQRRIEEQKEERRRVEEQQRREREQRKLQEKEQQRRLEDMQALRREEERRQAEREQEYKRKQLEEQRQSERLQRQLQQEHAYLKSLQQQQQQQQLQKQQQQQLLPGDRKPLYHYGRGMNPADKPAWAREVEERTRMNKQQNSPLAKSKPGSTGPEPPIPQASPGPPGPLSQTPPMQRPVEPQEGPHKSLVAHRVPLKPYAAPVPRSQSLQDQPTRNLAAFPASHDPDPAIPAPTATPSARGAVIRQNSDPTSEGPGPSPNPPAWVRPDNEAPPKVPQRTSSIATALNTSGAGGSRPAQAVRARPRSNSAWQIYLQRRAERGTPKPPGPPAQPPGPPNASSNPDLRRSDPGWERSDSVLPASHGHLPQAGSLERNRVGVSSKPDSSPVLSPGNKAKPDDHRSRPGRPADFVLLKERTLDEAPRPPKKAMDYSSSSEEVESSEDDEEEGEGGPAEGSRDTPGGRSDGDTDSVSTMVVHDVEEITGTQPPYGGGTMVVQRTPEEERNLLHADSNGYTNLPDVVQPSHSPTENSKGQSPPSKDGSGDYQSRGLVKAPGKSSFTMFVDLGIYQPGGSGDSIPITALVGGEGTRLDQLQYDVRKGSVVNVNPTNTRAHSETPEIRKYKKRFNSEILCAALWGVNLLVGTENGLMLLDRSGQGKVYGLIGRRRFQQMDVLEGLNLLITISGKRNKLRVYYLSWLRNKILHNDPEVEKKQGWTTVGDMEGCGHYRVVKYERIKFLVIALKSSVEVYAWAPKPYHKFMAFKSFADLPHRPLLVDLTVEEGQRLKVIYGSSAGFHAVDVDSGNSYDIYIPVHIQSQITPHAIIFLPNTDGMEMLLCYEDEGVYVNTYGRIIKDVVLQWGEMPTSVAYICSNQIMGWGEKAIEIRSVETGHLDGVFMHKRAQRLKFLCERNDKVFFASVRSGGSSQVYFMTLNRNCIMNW
Sequence of Serine/threonine-protein kinase 26 (Homo sapiens) (Q9P289 2-416 limits assumed): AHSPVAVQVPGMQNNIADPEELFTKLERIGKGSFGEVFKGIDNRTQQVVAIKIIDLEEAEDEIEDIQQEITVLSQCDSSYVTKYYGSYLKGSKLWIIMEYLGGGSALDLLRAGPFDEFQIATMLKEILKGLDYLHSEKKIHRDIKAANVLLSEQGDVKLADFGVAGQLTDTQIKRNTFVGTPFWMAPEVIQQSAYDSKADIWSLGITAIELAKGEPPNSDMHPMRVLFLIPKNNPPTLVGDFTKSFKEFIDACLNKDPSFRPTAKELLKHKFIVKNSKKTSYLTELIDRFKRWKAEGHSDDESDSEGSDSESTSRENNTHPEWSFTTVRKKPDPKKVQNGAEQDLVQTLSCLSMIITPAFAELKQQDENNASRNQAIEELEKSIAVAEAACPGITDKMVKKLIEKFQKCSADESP
Sequence of Serine/threonine-protein kinase PAK 5 (Homo sapiens) (Q9P286 whole entry, looked up): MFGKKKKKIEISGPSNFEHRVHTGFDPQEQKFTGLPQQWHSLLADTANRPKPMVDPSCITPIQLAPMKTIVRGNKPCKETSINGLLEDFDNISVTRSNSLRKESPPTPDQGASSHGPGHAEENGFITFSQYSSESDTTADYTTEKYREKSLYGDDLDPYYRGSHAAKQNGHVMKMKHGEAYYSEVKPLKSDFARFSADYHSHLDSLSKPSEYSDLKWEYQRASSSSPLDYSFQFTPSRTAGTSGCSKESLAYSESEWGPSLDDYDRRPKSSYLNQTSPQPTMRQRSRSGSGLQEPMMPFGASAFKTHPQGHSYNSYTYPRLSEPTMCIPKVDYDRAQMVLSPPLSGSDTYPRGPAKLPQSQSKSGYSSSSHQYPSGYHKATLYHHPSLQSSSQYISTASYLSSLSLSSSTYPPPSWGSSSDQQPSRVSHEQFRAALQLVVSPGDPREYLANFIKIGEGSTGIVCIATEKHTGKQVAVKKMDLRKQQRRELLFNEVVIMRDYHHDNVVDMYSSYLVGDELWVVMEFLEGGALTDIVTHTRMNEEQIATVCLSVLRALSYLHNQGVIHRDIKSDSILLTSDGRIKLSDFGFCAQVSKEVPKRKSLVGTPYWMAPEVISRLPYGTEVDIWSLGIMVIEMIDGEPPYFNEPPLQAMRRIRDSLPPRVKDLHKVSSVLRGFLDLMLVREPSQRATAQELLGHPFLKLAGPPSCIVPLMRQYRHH
Sequence of Serine/threonine-protein kinase PAK 2 (Homo sapiens) (Q13177 whole entry): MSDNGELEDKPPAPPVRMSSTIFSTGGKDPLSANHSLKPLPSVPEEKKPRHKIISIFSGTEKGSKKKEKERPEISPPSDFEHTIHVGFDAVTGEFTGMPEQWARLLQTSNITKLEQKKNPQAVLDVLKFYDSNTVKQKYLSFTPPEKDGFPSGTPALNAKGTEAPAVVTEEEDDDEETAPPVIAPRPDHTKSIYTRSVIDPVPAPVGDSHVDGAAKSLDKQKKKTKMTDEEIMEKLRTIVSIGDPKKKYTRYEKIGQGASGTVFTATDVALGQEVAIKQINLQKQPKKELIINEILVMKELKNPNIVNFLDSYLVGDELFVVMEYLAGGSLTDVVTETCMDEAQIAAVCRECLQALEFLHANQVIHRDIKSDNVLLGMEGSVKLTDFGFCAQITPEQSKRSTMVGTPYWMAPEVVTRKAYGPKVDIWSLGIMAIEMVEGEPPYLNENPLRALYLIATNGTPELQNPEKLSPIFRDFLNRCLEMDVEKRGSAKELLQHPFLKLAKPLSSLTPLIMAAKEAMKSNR

Row | Structure (SMILES) | inhibition [1] [%] | inhibition [2] [%] | inhibition [3] [%] | inhibition [4] [%] | inhibition [5] [%] | inhibition [6] [%] | inhibition [7] [%] | inhibition [8] [%] | inhibition [9] [%] | inhibition [10] [%] | inhibition [11] [%] | inhibition [12] [%] | inhibition [13] [%] | inhibition [14] [%] | inhibition [15] [%] | inhibition [16] [%] | inhibition [17] [%] | inhibition [18] [%] | inhibition [19] [%] | inhibition [20] [%]
1 | O=C(O[C@H]1CN[C@H](C#Cc2cc3ncnc(Nc4ccc5c(cnn5Cc5ccccc5)c4)c3s2)C1)N1CCOCC1 | 2.37 | -0.35 | -0.55 | -0.37 | 1.62 | 2.4 | 4.54 | 1.56 | 5.49 | 0.75 | 2.02 | 2.28 | 0.73 | -1.9 | -1.35 | -0.09 | 0.69 | -0.12 | -1.71 | 3.43
2 | Cn1c(-c2nonc2N)nc2cnccc21 | 26.2 | 4.67 | 4.45 | 5.83 | 16.6 | 3.91 | 3.75 | 4.04 | 5.05 | -0.57 | -1.1 | 5.69 | 9.42 | 1.04 | 0.39 | 3.23 | 2.69 | -1.86 | -0.53 | 3.95
3 | O=C(Nc1n[nH]c2nnc(-c3cccnc3)cc12)C1CC1 | 20.3 | 0.74 | 3.42 | 1.29 | 13.1 | -0.95 | -0.48 | -2.99 | -0.37 | 0.94 | 1.72 | -0.56 | 2.67 | -0.8 | -0.23 | -0.23 | 0.64 | -4.39 | -1.42 | -7.92
4 | CC1(C)CC(n2cnc(-c3ccc(F)cc3)c2-c2ccnc(N)n2)CC(C)(C)N1 | 2.96 | 1.4 | 1.04 | 1.2 | 4.78 | -3.13 | -0.15 | -0.38 | -1.38 | -0.28 | -4.55 | 0.1 | 2.11 | -0.56 | 0.36 | 0.33 | 0.79 | 4.67 | 0.79 | 1.59
5 | FC(F)(F)CNc1nccc(-c2cnn3ncccc23)n1 | 3.37 | 1.61 | 2.41 | 3.42 | 3.44 | 3.65 | 3.82 | 6.06 | 6.67 | -0.96 | -0.52 | 0.97 | 6.19 | 0.24 | -0.87 | 4.27 | 3.14 | 1.55 | 1.35 | -2.63
6 | COc1cc(N2CCN(C(C)C)CC2)ccc1Nc1nc(Nc2cccc3ncccc23)c2cc[nH]c2n1 | 8.08 | -1.29 | 0.07 | 0.56 | 6.73 | -1.1 | 0.07 | 0.03 | 0.57 | -0.29 | 1.78 | 0.3 | -1.25 | 0.87 | -0.27 | -1.68 | -0.48 | -2.43 | -1.65 | 1.57
7 | Fc1ccc(Nc2nccc(-c3c(-c4ccc(C(F)(F)F)cc4)nn4ncccc34)n2)cc1F | 2.77 | 3.85 | 3.88 | 6.5 | 4.38 | 6.25 | 7.23 | 6.51 | 5.09 | -0.69 | -0.83 | 4.75 | 4.66 | 1.92 | 2.47 | 3.13 | 3.25 | -0.66 | -1.33 | 0.92

Reference: ChEMBL document CHEMBL1961873, “Compounds: GSK PKIS; Assays: Nanosyn kinase panel” (2012)
